NS1 function inh: inhibitors of influenza NS1 protein function; 270,000 compounds, 0.4% hits; Potency, µM (top dose mostly 46.1 µM), without a hit: at the top dose activity, positive = more growth; calls by dose curve; note: potency is the fitted concentration of half-maximal effect; actives are rising curves; nearly all actives have a fitted effect of over 50% in size
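Compounds were scored for reversing the slow growth caused by influenza A NS1 in S. cerevisiae, measured by optical density at 600 nm. Assay medium contained 2% galactose at pH 6.0; NS1-free yeast of the same strain were the positive control.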
Cycloheximide cs: affects cycloheximide protein synthesis inhibition readout, counter-screen; 300,000 compounds, 12% hits; cell reporter, cycloheximide protein synthesis inhibition counterscreen; AID 2314; max response, %; in the data active = max response mostly above about 13%, no sharp cut-off; inactive = mostly below about 14%; note: read at 38.3 µM for the half of the compounds with a filed dose; 0% is about no effect
Pf growth 48h: inhibits P. falciparum growth in the first generation, 48 h; P. falciparum luciferase growth in erythrocytes, 48 h; Potency, µM (top dose mostly 28.7 µM), without a hit: at the highest dose activity change, negative = inhibition, most hits filed as inhibitors; 310,000 compounds, 5.9% hits; note: potency is the fitted concentration of half-maximal effect; % is set by controls: 0 for no effect and ±100 for the full control effect
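Luciferase-expressing P. falciparum in infected erythrocytes (2% hematocrit, 0.1% parasitemia final) in RPMI 1640/0.5% Albumax were exposed to compound for 48 hours at 37 C, 5% CO2; growth read as luminescence.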
Shiga inhibitor: Shiga toxin inhibition; Vero cells, Shiga toxin protein synthesis inhibition reporter; inhibition, % at 38.7 µM; 290,000 compounds, 9.2% hits; AID 2315; in the data active = inhibition mostly above about 28%, no sharp cut-off; inactive = mostly below about 43%; note: 0% is about no effect
Pf growth 96h: P. falciparum growth inhibition at 96 hours | 320,000 compounds, 6.9% hits | AID 504834 | P. falciparum luciferase reporter growth, 96 h | Potency, µM (titrated, usually from 28.7 µM), for the others: top-dose activity change, negative = inhibition, actives largely listed as inhibitors; note: potency is the fitted concentration of half-maximal effect; % is set by controls: 0 for no effect and ±100 for the full control effect
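P. falciparum expressing integrated firefly luciferase grown in erythrocytes (2% hematocrit, 0.05% parasitemia final) with compounds for 96 hours at 37 C, 5% CO2. Growth inhibition read as loss of luminescence after adding luciferase detection reagent.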
Sm TGR block: S. mansoni TGR enzyme inhibition | AID 485364 | Potency, µM (series often up to 114 µM), inactives show at the top dose activity change, negative = inhibition, actives largely listed as inhibitors | Q962Y6 | purified TGR, DTNB reduction, TNB absorbance 405 nm | 360,000 compounds, 3% hits; note: potency is the fitted concentration of half-maximal effect; % is set by controls: 0 for no effect and ±100 for the full control effect; nearly all actives have a fitted effect of over 60% in size
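First, TGR (20 nM dispensed) and NADPH were mixed with compound. Second, a 15 min room-temperature incubation followed. Third, further NADPH and then DTNB were added to start the reaction. Finally, TNB absorbance was monitored kinetically.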
Active calls of the source: *; ? = inconclusive; nt = not tested or not shown; [ ] = dose if it differs, or a comment. Only some compounds are listed: those with a hit (about 21% of all), similar ones and a draw of the others. Unless noted, calls come from the whole dose curve; as a rule, active = well fitted curve in the direction sought with a large enough effect; inconclusive = small, poorly fitted or top-dose-only effect, or another doubt; inactive = no such curve, though single readings can be large; an effect the other way counts as inactive or inconclusive.

SMILES	NS1 function inh	Cycloheximide cs	Pf growth 48h	Shiga inhibitor	Pf growth 96h	Sm TGR block
Cc1cc(=O)[nH]c(N/N=C/c2cccc([N+](=O)[O-])c2)n1	7%	-1	26%	-7	300%	-20%
COc1ccc2cc(C(=O)/C=C/c3cc(OC)c(OC)c(OC)c3)ccc2c1	11%	17	?	12	?	-14%
CC(=O)c1cccc(S(=O)(=O)N2CCCC(c3nc4c(nnn4Cc4cccc(Cl)c4)c(=O)[nH]3)C2)c1 (stereo unspecified)	4%	-3	7.4µM*	-3	8.3µM*	1%
CCOC(=O)C1CCCN(C(=O)c2cc3c(=O)n(C)c4ccccc4c3s2)C1 (stereo unspecified)	nt	nt	nt	nt	nt	-8%
CN(C)S(=O)(=O)c1ccc(N2CCCC2)c(C(=O)NC(c2ccccc2)c2ccccc2)c1	8%	-6	0.83µM*	-17	nt	-10%
CCc1ccc(NC(=O)c2cc(C)nn2-c2ccccc2)cc1	-5%	13*	-1%[0.00184 µM]	26	21%	4%
O=C(CCC1CCCCC1=O)c1ccccc1 (stereo unspecified)	5%	18	56%	33	?	7%
COc1ccc(OCC(=O)Nc2nc3ccc(NC(C)=O)cc3s2)cc1	7%	1	-5%	28	?	nt
Cc1cc(NC(=O)c2ccccc2F)ncc1NC(=O)c1cccs1	-6%	21*	34%	54	1%	4%
COc1cc(NC(=O)CC(C)S(=O)(=O)c2cc3c4c(c2)CCN4C(=O)CC3)cc(OC)c1 (stereo unspecified)	nt	nt	nt	nt	nt	3%
CC(=O)N(CC(C)C(=O)O)c1c(I)cc(I)c(N)c1I (stereo unspecified)	nt	nt	?	nt	6%	-4%
CCOCCn1cnc2sc(C(=O)NCCCN3CCOCC3)c(C)c2c1=O	5%	8	40%	12	-28%	3%
O=C(NCc1ccc(F)cc1)c1cc2ccccc2o1	-11%	14*	-1%	32	-10%	-9%
Cc1nc2c(C(=O)N3CCCCC3)cnn2c(C)c1Cc1ccccc1F	-47%	71*	44%	157*	50%	6%
Cc1ccc(S(=O)(=O)N2CCCN(S(=O)(=O)c3ccc4ccccc4c3)CC2)cc1	10%	-1	?	8	10µM*	-6%
COc1ccc(C)cc1NC(=O)c1cc2ccccn2n1	nt	nt	nt	nt	nt	-8%
COC(=O)CC1C(=O)NCCN1C(=O)CSc1nc2cc(Cl)ccc2o1 (stereo unspecified)	0%	-4	0%	-15	11%	-4%
C/C=C/c1ccc(OCc2cc(=O)n3cc(C)ccc3n2)c(OC)c1	2%	1	?	-7	?	-27%
COc1ccccc1CNc1ncnc2c1nnn2Cc1ccccc1	-14%	-5	?	-7	23%	-2%
N=c1n(CCN2CCCCC2)c2ccccc2n1CC(O)c1ccc(Cl)c(Cl)c1 (stereo unspecified)	12%	-9	nt	-12	0.29µM*	-13%
CCNCC(=O)N1c2ccccc2CCc2ccc(NC(=O)OC(C)C)cc21	19%	-1	12µM*	nt	-33%	-33%
Cc1oc(/N=C/c2ccc(O)cc2O)c(C#N)c1C	nt	37*	-2%	117*	3%	50µM*
CC(C)(CC(=O)Nc1ccccc1)C(=O)O	-1%	nt	nt	nt	nt	nt
Cc1ccc2c(c1)-c1c(ssc1=S)C(C)(C)N2C(=O)CSC1=NCCS1	29%	1	?	10	?	-3%
COc1ccc(Br)cc1CNc1ccc(O)cc1	4%	-1	?	-7	nt	28µM*
SMILES	NS1 function inh	Cycloheximide cs	Pf growth 48h	Shiga inhibitor	Pf growth 96h	Sm TGR block
OC(C#CCN1CCCCCC1)(c1ccccc1)c1cccnc1 (stereo unspecified)	0%	-1	?	-3	12µM*	14µM*
COc1ccccc1C(=O)NCC(=O)Nc1ccc2c(c1)OCO2	nt	nt	8%	nt	7%	-5%
Cc1sc(NC(=O)c2ccco2)c(CN2CCC(C)CC2)c1C	-10%	10	nt	0	?	-31%
COc1ccc(CNC(=O)C(C)OC(=O)c2cccn2C)cc1 (stereo unspecified)	-10%	-2	?	17	4%	-3%
CC(=O)c1cccc(NC(=O)c2cc3ccccn3n2)c1	-117%	30*	nt	34	?	0%
Cc1ccccc1OCCC(=O)Nc1ccc(S(=O)(=O)N(C)C2CCN(C)CC2)cc1	nt	nt	2.9µM*	nt	3.7µM*	-2%
Cc1ccc2nc(-c3ccc(NC(=O)c4ccccc4S(C)(=O)=O)cc3)sc2c1	nt	nt	nt	nt	nt	10%
CC(=O)Nc1cccc(/C(C)=N/NC(=O)c2ccc(NS(=O)(=O)c3cccs3)cc2)c1	11%	-2	22%	14	23%	6%
CC(NC(=O)c1ccc(-c2ccccc2)cc1)C(c1ccccc1)N1CCOCC1 (stereo unspecified)	nt	nt	7.4µM*	nt	10µM*	1%
c1ccc(Cc2nc3ccccc3[nH]2)cc1	-16%	-3	-3%	-3	?	-1%
Nc1nc2c(c(=O)[nH]1)C(c1ccccc1)C1=C(N2)c2ccccc2C1=O (stereo unspecified)	4%	0	9.3µM*	11	10µM*	-11%
Cc1occc1C(=O)N/N=C/c1c[nH]c2ccccc12	-8%	48*	62%	96*	37%	0%
COc1ccc(S(=O)(=O)N2CCN(C(=S)NCCc3ccccc3)CC2)cc1	-5%	-1	4.1µM*	-3	?	-20%
Cc1ccc(C)c(NC(=O)c2cc([N+](=O)[O-])cc([N+](=O)[O-])c2)c1	3%	-1	?	-9	?	-1%
C=CCc1ccccc1OCC(=O)OCCNC(=O)c1cccnc1	10%	1	53%	10	78%	-7%
O=C(Nc1ccc([N+](=O)[O-])cn1)c1cc(-c2cccc(Cl)c2)nc2ccccc12	12%	-4	2.1µM*	-5	-21%	1%
Cc1ccc(/C=C2\SC(N3CCCC3)=NC2=O)cc1	-39%	7	?	28	20%	nt
Cc1ccc(S(=O)(=O)c2nc(S(=O)(=O)c3ccc(C)cc3)c(N3CCN(CCO)CC3)s2)cc1	-13%	-3	5.2µM*	-7	-31%	-25%
O=C(N/N=C/c1cccnc1)c1[nH]ncc1Br	6%	37*	19%	50*	11%	10%
Cc1ccc(-c2nc(-c3ccccc3)no2)cc1	2%	38*	nt	64*	371%	-24%
Cc1onc(-c2c(Cl)cccc2Cl)c1C(=O)NCCc1ccncc1	1%	-2	-3%	-5	?	4%
O=C(CNC(=O)c1ccccc1)OCC(=O)c1cccs1	4%	8	14%	4	49%	2%
O=C(Cc1ccc(S(=O)(=O)N2CCOCC2)s1)N1CCN(c2cccc(C(F)(F)F)c2)CC1	8%	-1	?	-6	10µM*	-5%
